Experimental findings from PubChem BioAssay (NCATS) are described below.

Molecules are shown by their SMILES. Records with an inconclusive call do not appear. A number with no mark means an inactive call. The source made the active and inactive calls. The call rests on the fitted dose curve; in most records, active means well fitted curve in the direction sought with a large enough effect; inconclusive means small, poorly fitted or top-dose-only effect, or another doubt; inactive means no such curve, though single readings can be large; an effect the other way counts as inactive or inconclusive.

Experiment [1] is described as follows: qHTS of pediatric cancer cell lines to identify multiple opportunities for drug repurposing: Confirmatory screen for Saos-2 cells (AID 1347127). Further: nearly all actives have a fitted effect of over 60% in size. Further: potency means the concentration at half of the fitted maximal effect. The procedure, abridged: (§1)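 Viability after 48 h compound treatment at 37C, 500-1,000 cells/well, read as ATP luminescence with CellTiter-Glo. Primary screens used 11-point (MIPE, 0.78 nM-46 µM) or 8-point (NPC, 0.59 nM-46 µM) final concentrations; follow-up screens used 11-point dilutions.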
(In qHTS, concentration-response curves come from the screen itself.)

Experiment [2] in a line: qHTS of pediatric cancer cell lines to identify multiple opportunities for drug repurposing: Confirmatory screen for OHS-50 cells (AID 1347128).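 Further: compound exposure lasted 48 h at 37 degrees C; nearly all actives have a fitted effect of over 55% in size.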 Further: potency means the concentration at half of the fitted maximal effect. The procedure, abridged:
as §1

Experiment [3] can be described thus: qHTS of pediatric cancer cell lines to identify multiple opportunities for drug repurposing: Confirmatory screen for SK-N-SH cells (AID 1347129).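 Further: cells exposed to compound for 48 h before viability read; nearly all actives have a fitted effect of over 60% in size.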 Further: potency means the concentration at half of the fitted maximal effect. The procedure, abridged: as §1
For experiment [4], the system named is Zika virus NS2B-NS3 protease. The experiment can be described thus: Primary screen GU AMC qHTS for Zika virus inhibitors (AID 1347154). Further: nearly all actives have a fitted effect of over 70% in size. Further: potency means the concentration at half of the fitted maximal effect.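 On activity change, negative = inhibition: 0% = no-inhibitor control and -100% = no-enzyme control.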 The procedure, abridged: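 Unlinked Zika NS2B hydrophilic domain–NS3 protease complex at 25 nM in 10 mM Tris-HCl pH 8.0, 0.01% Tween 20, with an AMC peptide substrate. Fluorescence change (340/450 nm) over 15 min at room temperature, normalized to controls, fitted to 4-parameter Hill.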

The test system of experiment [5] is Zika virus NS2B-NS3 protease (unlinked complex). The experiment can be described thus: Primary screen GU Rhodamine qHTS for Zika virus inhibitors: Unlinked NS2B-NS3 protease assay (AID 1347159). Further: nearly all actives have a fitted effect of over 60% in size. Further: potency means the concentration at half of the fitted maximal effect. On activity change, negative = inhibition: on the % scale 0 is the no-effect control and ±100 the full control effect. The procedure, abridged:
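Percent inhibition came from the 15-min rise in Rhodamine110 fluorescence (1.5 microM substrate, ~15% conversion), normalized to no-inhibitor and no-enzyme wells and Hill-fitted. Unlinked protease, 25 nM, pH 8.0 Tris buffer; compounds up to 114 microM, 15-min preincubation.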

A further experiment concerns the target Furin (Homo sapiens) (UniProt P09958). The experiment can be described thus: Furin counterscreen qHTS for Zika virus inhibitors (AID 1347149). Further: nearly all actives have a fitted effect of over 70% in size. Further: potency means the concentration at half of the fitted maximal effect.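 On activity change, negative = inhibition: purified recombinant full-length human furin enzyme at 5 nM; fluorescence gain from furin cutting a BOC-RVRR-AMC peptide substrate over 15 min; top concentration of the series differs between compounds; plate controls were no-inhibitor control for no effect and no-enzyme control for full effect.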 The procedure, abridged: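 Counterscreen measures cleavage of 2 microM BOC-RVRR-AMC, below its ~15 microM Km, by 5 nM full-length human furin at pH 7.0 after a 15-min compound preincubation. Inhibition derives from the 15-min fluorescence increase at 37C.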
Background: Counterscreens check selectivity or assay interference.

A short description of experiment [6]: ZIKV-mCherry secondary qHTS for Zika virus inhibitors (AID 1347158). Further: top concentration of the series differs between compounds. The procedure, abridged:
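Compounds were tested in Vero monkey kidney cells infected with recombinant mCherry-expressing Zika virus at MOI 1 for 48-72 h at 37 °C. Fixed cells were nuclear-stained and imaged, and infection rate was taken as the fraction of mCherry-positive cells.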

For experiment [7], the target named is N-terminal Xaa-Pro-Lys N-methyltransferase 1 (Homo sapiens) (UniProt Q9BV86). The experiment is described as follows: qHTS Assay for Inhibitors of N-terminal methyltransferase 1 (NTMT1): LOPAC validation of the NTMT1 SAHH-coupled ThioGlo3 Assay (AID 1347143).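 Further: SAH from peptide methylation measured as thiol fluorescence via SAHH coupling and ThioGlo3; potency means the concentration at half of the fitted maximal effect; nearly all actives have a fitted effect of over 70% in size.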 The conditions noted are these: recombinant NTMT1, SAHH-coupled ThioGlo3 fluorescence. The procedure, abridged: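 Steps: dispense 125nM NTMT1; pin-transfer test compounds at several concentrations, with 1uM RCC1-6 peptide as control; incubate 1 min; start with reagent holding 100uM SAM, 10uM SAHH, 15uM ThioGlo3; read at 0 and 30 min.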
Sequence of N-terminal Xaa-Pro-Lys N-methyltransferase 1 (Homo sapiens) (Q9BV86 whole entry, looked up): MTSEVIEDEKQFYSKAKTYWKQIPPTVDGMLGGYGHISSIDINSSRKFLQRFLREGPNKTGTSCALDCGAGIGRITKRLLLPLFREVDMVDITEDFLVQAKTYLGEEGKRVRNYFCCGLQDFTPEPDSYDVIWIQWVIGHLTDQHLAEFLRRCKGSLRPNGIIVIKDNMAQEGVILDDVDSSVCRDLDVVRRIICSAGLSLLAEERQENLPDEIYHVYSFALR

The subject of experiment [8] is Zika virus NS2B-NS3 protease (unlinked). The experiment can be described thus: Optimization of GU AMC qHTS for Zika virus inhibitors: Unlinked NS2B-NS3 protease assay (AID 1347151). Further: potency means the concentration at half of the fitted maximal effect; nearly all actives have a fitted effect of over 80% in size. The settings on record: recombinant ZIKV NS2B-NS3 protease, fluorogenic AMC substrate. The text has this:
Avindra Nath, Ph.D., National Institute of Neurological Disorders and Stroke (NINDS), Bethesda, MD
Radhakrishnan Padmanabhan, Ph.D., Georgetown University (GU), Washington D.C.
Zika Virus causes congenital defects, including microcephaly and is associated with Guillain-Barre syndrome, eningoencephalitis and myelitis in infected adult. […] Using a target-based approach, we hope to establish a screening paradigm to uncover novel, cell-active NS2B-NS3 protease (Zika Virus) specific inhibitors from NCATS' collection of small molecules using qHTS.
Early Translation Branch (ETB)
National Center for Advancing Translational Sciences (NCATS), Rockville, MD […]
Briefly, 3 microL of Zika virus unlinked NS2B-NS3 protease (25 nM for linked final concentration), in assay buffer (10 mM Tris-HCl pH 8.0 with 0.01% Tween 20) was dispensed into a 1,536-well solid-bottom black plate (Greiner Bio One, Monroe, NC). […] Plates were then read immediately on a ViewLux High-throughput CCD imager (PerkinElmer, Waltham, MA) equipped with standard UV fluorescence optics (340(30) nm excitation, 450(20) nm emission) then incubated (room temperature, protected from light) for 15 minutes (~20% conversion). The change in fluorescence intensity over the 15-minute reaction period was normalized against no-inhibitor and no-enzyme controls and the resulting percent inhibition data were fitted to a 4-parameter Hill equation. […]

Sequence of Furin (Homo sapiens) (P09958 whole entry, looked up): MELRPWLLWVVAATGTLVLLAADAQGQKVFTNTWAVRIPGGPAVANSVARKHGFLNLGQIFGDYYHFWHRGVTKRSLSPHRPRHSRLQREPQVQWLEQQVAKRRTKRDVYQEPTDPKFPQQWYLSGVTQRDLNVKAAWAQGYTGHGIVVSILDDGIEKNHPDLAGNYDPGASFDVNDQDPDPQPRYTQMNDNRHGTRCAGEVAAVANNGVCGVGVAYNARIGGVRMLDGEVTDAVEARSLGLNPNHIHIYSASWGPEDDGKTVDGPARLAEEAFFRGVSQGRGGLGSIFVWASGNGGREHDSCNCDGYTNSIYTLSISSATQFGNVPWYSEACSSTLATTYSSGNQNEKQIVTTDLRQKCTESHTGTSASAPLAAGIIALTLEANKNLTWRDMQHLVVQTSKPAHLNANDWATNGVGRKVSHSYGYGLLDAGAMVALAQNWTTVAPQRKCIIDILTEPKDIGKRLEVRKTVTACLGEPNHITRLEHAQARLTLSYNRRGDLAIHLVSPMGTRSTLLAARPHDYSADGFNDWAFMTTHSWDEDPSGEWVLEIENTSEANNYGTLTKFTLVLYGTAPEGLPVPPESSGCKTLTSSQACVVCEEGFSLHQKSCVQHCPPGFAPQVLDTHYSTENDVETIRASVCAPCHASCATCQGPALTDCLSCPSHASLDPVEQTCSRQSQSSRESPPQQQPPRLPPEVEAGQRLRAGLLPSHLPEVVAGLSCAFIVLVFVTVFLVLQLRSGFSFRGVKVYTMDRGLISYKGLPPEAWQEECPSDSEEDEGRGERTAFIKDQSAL

As for `CN1CCN(Cc2ccc(NC(=O)Nc3ccc(Oc4cc(NC(=O)C5CC5)ncn4)cc3)cc2C(F)(F)F)CC1`, the Potency in [1] was 0.369 µM (active); in experiment [2], 0.585 µM (active); in experiment [3] it was 0.743 µM (active). The Potency result in [4] and in [5] was “inactive” throughout.
Turning to `Cc1nc2ccc(CN(C)c3ccc(C(=O)N[C@@H](CCC(=O)O)C(=O)O)s3)cc2c(=O)[nH]1`, the Potency entry in experiment [1], in experiment [2] and in [4] was “inactive” each time.
As to `COc1cccc(Nc2c(C(N)=O)cnc3c(C)cc(S(=O)(=O)c4cccc(C(=O)N(C)C)c4)cc23)c1`, the Potency result in [1], in experiment [2], in [3], in experiment [4] and in [5] was “inactive” in each case.
Regarding `COC(=O)Nc1nc2ccc(C(=O)c3ccc(F)cc3)cc2[nH]1`, the Potency in [1] is 1.85 µM (active); in experiment [2] it was 2.61 µM (active). Also, the Potency entry in [3], in [4] and in experiment [5] was “inactive” throughout.
As to `CCN1CCN(Cc2ccc(-c3cc4c(N[C@H](C)c5ccccc5)ncnc4[nH]3)cc2)CC1`, the Potency in experiment [1] was 4.27 µM (active); in experiment [2], 4.79 µM (active); in [3], 10.8 µM (active); with Furin (Homo sapiens), 27.8 µM (active); in [4], 17.1 µM (active).
On to `CC(NCc1ccc2c(c1)nc(NC(=O)c1ccc(-c3cn[nH]c3)s1)n2CC(C)(C)O)C(C)(C)C` (stereo not drawn), for which the Potency is 0.928 µM (active) in experiment [1], 0.827 µM (active) in experiment [2] and 0.833 µM (active) in experiment [3].
For `Cc1c(C)n(Cc2ccc(-c3ccccc3C(=O)O)cc2)c2ccc(C(=O)N[C@@H](C)c3ccc([N+](=O)[O-])cc3)cc12`, in experiment [6], the Potency result is “inactive”.
As to `CNC(=O)CN1CCC(Oc2cc3c(Nc4cccc(Cl)c4F)ncnc3cc2OC)CC1`, the Potency result in [3], in [4] and in experiment [5] was “inactive” in each case.
With `Cn1c(=O)n(-c2ccc(C(C)(C)C#N)cc2)c2c3cc(-c4cnc5ccccc5c4)ccc3ncc21`, the Potency in experiment [2] was 5.85 µM (active). The Potency result in experiment [4] and in [5] was “inactive” each time.
Regarding `CNC(=O)c1ccc(N2C(=S)N(c3cnc(C#N)c(C(F)(F)F)c3)C(=O)C23CCC3)cc1F`, the Potency entry in experiment [2], in experiment [4] and in [5] was “inactive” each time.
`COc1ccc(-c2cc3c(C)nc(N)nc3n(C3CCC(OCCO)CC3)c2=O)cn1` (stereo not drawn): the Potency entry in [2], in experiment [4] and in [5] was “inactive” in each case.
As to `CS(=O)(=O)N1CCN(Cc2cc3nc(-c4cccc5[nH]ncc45)nc(N4CCOCC4)c3s2)CC1`, the Potency in experiment [2] was 5.37 µM (active); in experiment [3], 4.29 µM (active). Further, the Potency entry in experiment [5] was “inactive”.
With `O=c1c2ccccc2nc2n1CCc1c-2[nH]c2ccccc12`, the Potency in [7] is 56.2 µM (active); with Furin (Homo sapiens), 42.9 µM (active); in [8], 26.7 µM (active); in [4], 30.4 µM (active). For the same molecule, in experiment [5], the Potency entry is “inactive”.
As to `CC(C)c1ccccc1Cc1cc(C(=O)Nc2ccc(S(=O)(=O)c3ccccc3C(C)(C)C)cc2)c(O)c(O)c1O`, the Potency entry with Furin (Homo sapiens) was “inactive”. The Potency in experiment [4] was 17.1 µM (active).
`Nc1ccccc1NC(=O)c1ccc(CNC(=O)OCc2cccnc2)cc1`: the Potency in experiment [2] is 10.7 µM (active). The Potency result in [4] and in [5] was “inactive” in each case.
`Cc1[nH]c2ccccc2c1CCNCc1ccc(C=CC(=O)NO)cc1`: the Potency in experiment [2] was 0.293 µM (active). Besides, the Potency entry in experiment [4] is “inactive”.
Turning to `COc1c(OCCCN2CCOCC2)ccc2c3n(c(=NC(=O)c4cnc(N)nc4)nc12)CCN3`, in [2], the Potency is 2.29 µM (active). Also, the Potency result in [4] was “inactive”. Further, the activity change, negative = inhibition in [5] was 19.8% [at 19.1 µM].
Consider `CNC(=O)c1nn(C)c2c1C(C)(C)Cc1cnc(Nc3ccc(N4CCN(C)CC4)cc3)nc1-2`, for which the Potency in experiment [2] is 5.85 µM (active). Also, the Potency entry in [4] and in experiment [5] was “inactive” each time.
For the molecule `COc1ccc(OC)c(-c2nnc3ccc(-c4ccc(OC)c(O[C@@H]5CCOC5)c4)nn23)c1`, the Potency in experiment [2] was 6.57 µM (active). Besides, in [4], the Potency entry is “inactive”.
In the case of `CC(C)c1cc(C(=O)N2Cc3ccc(CN4CCN(C)CC4)cc3C2)c(O)cc1O`, in experiment [3], the Potency is 0.469 µM (active). The Potency entry in experiment [4] and in experiment [5] was “inactive” in each case.
On to `O=C(NC1CCNCC1)c1[nH]ncc1NC(=O)c1c(Cl)cccc1Cl`, for which, in [2], the Potency is 2.4 µM (active). Moreover, the Potency entry in experiment [4] is “inactive”.
Regarding `CCn1cc(-c2ccnc3[nH]c(-c4cccc(CN(C)C)c4)cc23)c(-c2ccc(NC(=O)N(C)C)cc2)n1`, the Potency is 2.96 µM (active) in experiment [3] and 21.5 µM (active) in the experiment with Furin (Homo sapiens). For the same molecule, in [5], the Potency entry is “inactive”.
As to `Cc1[nH]nc2ccc(-c3cncc(OC[C@@H](N)Cc4ccccc4)c3)cc12`, the Potency in experiment [2] is 4.65 µM (active). For the same molecule, the Potency entry in experiment [5] is “inactive”.
With `Cc1cc(Nc2ncnc3ccc(-c4ccc(CNCCS(C)(=O)=O)o4)cc23)ccc1Oc1ccn2ncnc2c1`, the Potency in experiment [3] was 20.9 µM (active).
On to `Cc1cn2c(-c3cn[nH]c3)cnc2c(Nc2ccc(C(=O)N3CCNCC3)cc2F)n1`, for which the Potency in [2] was 16.5 µM (active). Besides, the Potency entry in experiment [4] is “inactive”.
As to `Cc1ccc(NC(=O)C2(c3ccc4c(c3)OC(F)(F)O4)CC2)nc1-c1cccc(C(=O)O)c1`, the Potency result in [3] and in experiment [4] was “inactive” throughout. For the same molecule, in [5], the Potency is 17.8 µM (active).
`Nc1ccn([C@@H]2O[C@H](CO)[C@H](O)C2(F)F)c(=O)n1`: the Potency entry in [3] and in [4] was “inactive” each time.
In the case of `COc1cccc2nc(-c3cccs3)nc(NN3C(=O)C=C(C)C3=O)c12`, the Potency in experiment [3] was 2.96 µM (active). The Potency result in [4] and in experiment [5] was “inactive” each time.
